Columns and labels:
Test in all cases: PBM binding z-score (relative to random genomic background probes); higher = stronger binding; sequences stand for … in GC…GCGATTGACAGCGTAGAATGAAGG
[1] = tested on: RARb homodimer (NR concentration 270 nM)
Procedure, shortened: (§1)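 Probes were double-stranded and carried 34-nt variable regions with direct-repeat seeds, single-nucleotide variants, half-site ablations and random human genomic background sequences, printed on custom Agilent 4×180K protein-binding microarrays. Arrays were incubated 1 h with ligand-free nuclear receptor dimers in PBS pH 7.4, 2% milk, 0.02% Triton X-100, 1 mM DTT, 0.2 mg/mL BSA and 0.4 mg/ml salmon testes DNA. Antibodies against each partner (one per run) detected binding, and scanned fluorescence was regression-normalized. Binding z-scores use the random background probes as reference.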

[2] = tested on: RARg:RXRa (NR concentration 270 nM, RXRa partner concentration 90 nM)
Procedure, shortened: as §1

[3] = tested on: RARg homodimer (NR concentration 270 nM)
Procedure, shortened: as §1

[4] = tested on: RXRa DBDmut IVT, anti-RXR (DBD mutation: RXRa K156A/R161A, NR concentration 90 nM)
Procedure, shortened: as §1

[5] = tested on: RXRa homodimer (NR concentration 180 nM)
Procedure, shortened: as §1

[6] = tested on: THRa:RXRa (NR concentration 90 nM, RXRa partner concentration 90 nM)
Procedure, shortened: as §1

[7] = tested on: THRa homodimer (NR concentration 90 nM)
Procedure, shortened: as §1

[8] = tested on: VDR homodimer (NR concentration 270 nM)
Procedure, shortened: as §1

Sequence | PBM binding z-score [1] | PBM binding z-score [2] | PBM binding z-score [3] | PBM binding z-score [4] | PBM binding z-score [5] | PBM binding z-score [6] | PBM binding z-score [7] | PBM binding z-score [8]
CGAACTAGGACAGAACAGGACAGTGAAGGATGAT | 0.214 | 0.299 | 0.538 | -0.164 | 0.23 | 0.492 | -0.221 | -0.157
TCTTGTAGATCAATAAAGGTTAAGAAAGTGCGCT | 1.87 | 1.1 | 0.821 | 1.1 | 1.72 | 2.05 | -0.219 | 0.571
CAAACTAGGTCACCGGTAGGTCAAAGTCCGCATG | 4.94 | 7.11 | 6.27 | 1.7 | 4.82 | 4.3 | 2.8 | 2.2
CCGACTGGGGCATAACGTTACCATAAGCCAGCCC | -0.131 | -0.0174 | 0.122 | -0.083 | -0.0796 | -0.497 | -0.431 | -0.0002
TCTTGTAGATCAAAGGTTTAGAAAGCCGAAGCCT | -0.342 | -0.312 | -0.404 | 0.516 | 0.291 | -0.356 | -0.747 | 0.0902
GGAACGATGGCAAGTTGATAGCAGAGTTTGATGG | -0.624 | -0.353 | -0.158 | -0.0368 | -0.123 | -0.797 | -0.814 | 0.0604
ATCTCTAGGTAACAACTTCAGTGAAAGAGAGGAC | 0.514 | 0.787 | 0.752 | -0.232 | 0.536 | 1.14 | 0.654 | 0.576
AGAACGAGGTTATTAAGATCAGGGAATTGCGGTC | 0.861 | 0.912 | 0.734 | 1.68 | 1.82 | 1.65 | 0.227 | 1.33
TCCTGTAGATCAATAGAGGTTAAGAAAGTGCGCT | 1.25 | 0.701 | 0.381 | 1.41 | 1.19 | 2.29 | -0.00152 | 0.39
CGTCCAAGGTCATAGGAGGTCAGTGCAGACAGAT | 4.94 | 6.63 | 6.9 | 4 | 6.32 | 5.34 | 2.96 | 4.88
ACAGACAGGTGAGTGAGGGTAACTCAGCTGGACG | 0.68 | 0.525 | 0.533 | -0.362 | 0.572 | 1.63 | 0.184 | 0.0737
CATACAGGGTCAGCTATGCCAGAGTAGGGACGGC | 2.98 | 4.2 | 4.27 | 1.55 | 4.14 | 2.75 | 0.818 | 1.06
GCTTATAGATCAAGGTTAAGAAAGACTAAGCTAA | 0.33 | 0.377 | 0.552 | 0.345 | 0.835 | 1.32 | 0.0443 | -0.265
CCTAGTTGGTCAGGAGGTCACACACCGGATATGA | 4.56 | 5.11 | 4.78 | 0.706 | 4.83 | 3.61 | 2.6 | 2.82
GCTAGCAGGCCATTTGGGTCACTTAATGACGGGC | 1.82 | 0.913 | 1.22 | -0.0616 | 0.684 | 1.79 | 0.181 | 0.405
CGTCCCAGGTCAGCAGGTCAGTGAAAGCGACGTG | 3.99 | 4.83 | 4.51 | 0.368 | 3.25 | 3.56 | 2.19 | 0.573
TTACCAAGGTGAGCTGAGGTCGTTGGTCCAACTC | 1.6 | 1.2 | 0.604 | -0.219 | 1.34 | 4.45 | 2.2 | 2.56
GCTGCTATGTCAACTGATGGTCAGCTAAAGCTCG | 0.659 | 0.506 | 0.101 | 0.137 | -0.00112 | -0.0819 | -1.13 | -0.702
CGAACGAGGGTATGAGTTGATAGCAAATGCCGAT | -0.208 | 0.124 | 0.248 | 0.658 | 0.0632 | -0.183 | -0.485 | 0.345
ATATGTTGGTTAGCTGGGGTCATTCAGACTAGGC | 3.55 | 3.66 | 2.3 | 1.91 | 4.97 | 4.21 | 3.57 | 5.32
GTACCAAGGTAAATAGGTCGTTGATGAGTAGGCG | 0.723 | 0.808 | 0.391 | -0.235 | 0.953 | 0.973 | -0.00878 | 0.628
TCATATAGGTAAACAGGTGATAGTCCGTAAGTTA | 0.338 | 0.509 | 0.323 | 1.35 | 0.949 | 0.375 | 0.179 | 0.482
AGTCCAAGTTCAGGACGAGGTAACGTAAAGCACG | 1.71 | 2.68 | 2.35 | 3.51 | 1.3 | 3.44 | 1.65 | 2.91
CAAACTAGGTCAAGAGGTCAAAGACCGCTTCCCG | 5.76 | 8.18 | 7.8 | 2.18 | 8.47 | 4.39 | 2.18 | 3.76
GGAACCAGGGCATTCGAGTTGATAGCATGGCGAT | 1.54 | 1.05 | 1.49 | 1.17 | 0.534 | 2.66 | 0.671 | 1.97
CCTTACGGGTCAAGGTTATAGAACGGGTGGTACG | 3.67 | 4.92 | 4.97 | 0.482 | 5.58 | 3.02 | 0.782 | 1.14
CCTACTGTGCCAAAAAGGTCATTGATGCCGATAA | 4.41 | 4.52 | 3.97 | 1.73 | 4.42 | 3.26 | 1.48 | 3.38
TCGAGTAGGTTAGTCGGGGCATCCAGCCAACATA | 0.213 | 0.0156 | -0.131 | -0.109 | 0.28 | 1.05 | -0.433 | -0.177
GCTGCTCGGTCAGGTTGGTCAGCTAACGGGTACG | 1.53 | 0.691 | 2.11 | -0.37 | -0.405 | -0.155 | -0.287 | -0.476
